Measured values from a collection of fitness landscapes (doi:10.1126/science.1257360).
The full ranking holds about 140,000 sequences; the median of “enrichment ratio after two sorts for PhoP signalling” is about 0, and the highest 2% start at about 11. Only a selection was taken, and the highest values are over-represented in it overall.

B1: PhoQ; a variant is named by its letters at X, in order, P23837 (parent)
chain: MKKLLRLFFPLSLRVRFLLATAAVVLVLSLAYGMVALIGYSVSFDKTTFRLLRGESNLFYTLAKWENNKLHVELPENIDKQSPTMTLIYDENGQLLWAQRDVPWLMKMIQPDWLKSNGFHEIEADVNDTSLLLSGDHSIQQQLQEVREDDDDAEMTHSVAVNVYPATSRMPKLTIVVVDTIPVELKSSYMVWSWFIYVLSANLLLVIPLLWVAAWWSLRPIEALAKEVRELEEHNRELLNPATTRELTSLVRNLNRLLKSERERYDKYRTTLTDLTHSLKTPLXXLQXXLRSLRSEKMSVSDAEPVMLEQISRISQQIGYYLHRASMRGGTLLSRELHPVAPLLDNLTSALNKVYQRKGVNISLDISPEISFVGEQNDFVEVMGNVLDNACKYCLEFVEISARQTDEHLYIVVEDDGPGIPLSKREVIFDRGQRVDTLRPGQGVGLAVAREITEQYEGKIVAGESMLGGARMEVIFGRQHSAPKDE

Variants of: B1
Assay: enrichment ratio after two sorts for PhoP signalling (ratio (wild type AVST 3.29)); higher = more functional
Details: with PhoP (E. coli)

| Variant | enrichment ratio |
| --- | --- |
| DRLW | ≤ 0.25 |
| QCLL | 2.35 |
| GCLL | 18.3 |
| LTLL | 3.06 |
| GNLL | 15.3 |
| KCLL | ≤ 0.25 |
| WILL | ≤ 0.25 |
| NPLL | ≤ 0.25 |
| GTLL | 12.4 |
| NILL | 0.938 |
| GICL | 9.48 |
| GILL | 18.2 |
| LNLL | ≤ 0.25 |
| TKDY | ≤ 0.25 |
| KPVK | ≤ 0.25 |
| ICMI | ≤ 0.25 |
| SFHP | ≤ 0.25 |
| YHHD | ≤ 0.25 |
| AQVH | 7.73 |
| GEFP | ≤ 0.25 |
| VRNY | ≤ 0.25 |
| GAAL | ≤ 0.25 |
| GALL | 13.8 |
| GIAL | 13 |
| HILL | ≤ 0.25 |
| GNAL | 7.59 |

| Variant | enrichment ratio |
| --- | --- |
| SKLT | 4.23 |
| SKLL | 14 |
| YALL | 10.6 |
| WKIW | ≤ 0.25 |
| PCAY | ≤ 0.25 |
| QHAW | ≤ 0.25 |
| LSTI | ≤ 0.25 |
| GWLL | ≤ 0.25 |
| KRIA | ≤ 0.25 |
| FCYK | ≤ 0.25 |
| PGQT | ≤ 0.25 |
| QFAV | ≤ 0.25 |
| FDWQ | ≤ 0.25 |
| SGCY | 10.6 |
| AICR | 11.2 |
| AIMR | 16.6 |
| AICV | 15.3 |
| WICV | ≤ 0.25 |
| ADCV | ≤ 0.25 |
| NICI | ≤ 0.25 |
| KKMR | ≤ 0.25 |
| NICR | ≤ 0.25 |
| NICK | 14.4 |
| NIWM | ≤ 0.25 |
| WICR | ≤ 0.25 |
| AHMR | ≤ 0.25 |

| Variant | enrichment ratio |
| --- | --- |
| IVKK | ≤ 0.25 |
| LSQL | ≤ 0.25 |
| TSAF | 7.11 |
| PIGM | ≤ 0.25 |
| ADYP | ≤ 0.25 |
| AICK | 24.4 |
| WICS | ≤ 0.25 |
| AHYP | ≤ 0.25 |
| AICS | 18.9 |
| AIWM | ≤ 0.25 |
| AIGM | 8.76 |
| AICI | 16.9 |
| AIYP | 12.7 |
| AICA | 3.23 |
| NICS | ≤ 0.25 |
| AILH | 3.54 |
| MWPS | ≤ 0.25 |
| VCLF | 0.991 |
| LARM | ≤ 0.25 |
| VEST | 4.04 |
| APVK | ≤ 0.25 |
| HAAR | ≤ 0.25 |
| AIIE | ≤ 0.25 |
| AICE | 14.2 |
| AHCE | ≤ 0.25 |
| HKRT | ≤ 0.25 |

| Variant | enrichment ratio |
| --- | --- |
| NRGY | ≤ 0.25 |
| DMWC | ≤ 0.25 |
| TNAS | 13.9 |
| MNAV | 2.67 |
| SNAE | 7.95 |
| ANAV | 14.3 |
| TNAV | 27.6 |
| MNAS | 6.24 |
| SQAV | 6.43 |
| TNAE | ≤ 0.25 |
| AKAV | 0.73 |
| SNAV | 12.6 |
| TNAT | 11 |
| ANAE | ≤ 0.25 |
| VMEP | ≤ 0.25 |
| SHGD | ≤ 0.25 |
| NFGC | ≤ 0.25 |
| DFHC | ≤ 0.25 |
| QAAF | ≤ 0.25 |
| RPYT | ≤ 0.25 |
| ANAT | 17.7 |
| TNAA | 13.7 |
| ANLT | 4.56 |
| MNAA | 8.61 |
| TNAD | ≤ 0.25 |
| ANNT | ≤ 0.25 |

| Variant | enrichment ratio |
| --- | --- |
| HRYS | ≤ 0.25 |
| LMNM | ≤ 0.25 |
| NMWP | ≤ 0.25 |
| SAMD | ≤ 0.25 |
| KACQ | ≤ 0.25 |
| SACQ | 13.5 |
| SACK | 0.562 |
| SAAM | 7.53 |
| SAPE | ≤ 0.25 |
| SACE | 11.7 |
| SACI | 13.7 |
| SAQP | ≤ 0.25 |
| WVWC | ≤ 0.25 |
| YMTW | ≤ 0.25 |
| YYYE | ≤ 0.25 |
| RLRN | ≤ 0.25 |
| SGRV | ≤ 0.25 |
| SHQI | ≤ 0.25 |
| TAQI | 23.7 |
| TQRI | ≤ 0.25 |
| THQI | 24.1 |
| LQQI | ≤ 0.25 |
| NHQI | ≤ 0.25 |
| TAPA | ≤ 0.25 |
| TQQI | 11.5 |
| LAQI | ≤ 0.25 |

| Variant | enrichment ratio |
| --- | --- |
| PTQI | ≤ 0.25 |
| KQQI | ≤ 0.25 |
| TKQI | 17.5 |
| IYTC | ≤ 0.25 |
| SRID | ≤ 0.25 |
| LRCL | ≤ 0.25 |
| VTSC | ≤ 0.25 |
| QCKT | ≤ 0.25 |
| MFMN | ≤ 0.25 |
| YQKV | ≤ 0.25 |
| GKEW | ≤ 0.25 |
| KSQI | ≤ 0.25 |
| TLQI | 14.7 |
| KAQI | ≤ 0.25 |
| VMGP | ≤ 0.25 |
| DKIR | ≤ 0.25 |
| PQLM | ≤ 0.25 |
| KNVL | ≤ 0.25 |
| EARA | ≤ 0.25 |
| FQWE | 1.71 |
| SHME | ≤ 0.25 |
| NHME | ≤ 0.25 |
| AHME | 12.2 |
| THME | 49 |
| AAME | 30.8 |
